Results taken from PubChem BioAssay (NCATS).
Several values for one entry are separate records, joined by “and”; a condition that tells them apart may be missing. Identical values can stand only once. Unmarked numbers belong to inactive results. Records with an inconclusive call do not appear. Entries that show only a call come without a potency. Activity calls are given as the source filed them. Unless noted, calls come from the whole dose curve; as a rule, active = well fitted curve in the direction sought with a large enough effect; inconclusive = small, poorly fitted or top-dose-only effect, or another doubt; inactive = no such curve, though single readings can be large; an effect the other way counts as inactive or inconclusive.

How the values were obtained:
[1] = target: Mitogen-activated protein kinase 10 (Mus musculus) (UniProt Q61831); test: JNK3 AlphaScreen Assay (AID 530; active = well fitted curve in either direction with a large enough effect, not every such curve was filed as active;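 note: kinase came from lysate of stimulated human HepG2 cells; signal reports phosphorylation of biotinylated GST-cJun 1-79 at Ser73 with 10 µM ATP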)
Procedure, shortened: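 qHTS titrations with 15 min compound pre-incubation before adding ATP (10 uM final). Read-out: AlphaScreen of Ser73-phosphorylated biotin-GST-cJun using HepG2 lysate JNK3 activated by IL-1β and TNFα.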

[2] = Cell Viability - N2a (AID 540); settings: N2a mouse neuroblastoma cell viability; activity change, negative = cytotoxicity: at 92.2 µM (top of the series);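 note: cells exposed to compound for 40 h at 37 °C; nearly all actives have a fitted effect of over 45% in size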
Procedure, shortened: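 Cytotoxicity was scored as loss of cellular ATP in N2a cells, a mouse neuroblastoma line. Compounds are applied in a qHTS concentration series for 40 hr at 37 °C.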

[3] = Cell Viability - Renal Proximal Tubule (AID 545);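 note: cells exposed to compound for 40 hours; nearly all actives have a fitted effect of over 40% in size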
Procedure, shortened: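 Cytotoxicity is scored as a concentration-dependent drop in cellular ATP in primary rat renal proximal tubule cells exposed for 40 hr. AC50 derives from Hill modelling.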

[4] = Cellular Toxicity (caspase-3) SHSY5Y (AID 657);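 note: cells exposed to compound for 16 hours at 37 °C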
Procedure, shortened: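 Cells plated and incubated 5 h at 37 °C, dosed over a concentration range, incubated 16 h, then given Caspase-Glo 3/7 reagent for 1 h at room temperature before luminescence reading. Staurosporine (10 uM) defined full stimulation.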

[5] = target: Cytochrome P450 3A4 (Homo sapiens) (UniProt P08684); test: qHTS Assay for Inhibitors and Substrates of Cytochrome P450 3A4 (AID 884); note: nearly all actives have a fitted effect of over 50% in size; note: potency is the fitted concentration of half-maximal effect
Procedure, shortened: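 Luminescent readout of luciferin produced by CYP3A4 (20 nM) dealkylation of Luciferin-PPXE, 25 uM (its KM). NADPH-driven reaction ran 60 min at RT after 10 min compound preincubation; data scaled to 57 uM ketoconazole as 100% inhibition.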

[6] = MultiTox-Fluor Cytotoxicity Assay - LYMP1-002 - Dead Cells (AID 960); note: nearly all actives have a fitted effect of over 60% in size; note: potency is the fitted concentration of half-maximal effect
Procedure, shortened: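 Cells were plated, rested 5 hr, then treated with compound dilution series for 16 hr at 37 C. After adding substrate reagent and 60 min at room temperature, dead-cell protease fluorescence gave concentration-response curves fitted by the Hill equation.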

[7] = Cell Viability - LYMP2-023 (AID 975);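 note: cellular ATP measured by luciferase luminescence as viability proxy; cells exposed to compound for 24 hours at 37 °C; nearly all actives have a fitted effect of over 55% in size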
Procedure, shortened: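 Steps: seed 2500 human lymphoblastoid cells per well, incubate 5 hr at 37 C, add compound for 24 hr at 37 C, add CellTiter-Glo, hold 30 min at room temperature, read luminescence. AC50 derived by Hill modelling.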

[8] = Cell Viability - LYMP1-002 - Assay at 24 hr (AID 993)
Procedure, shortened: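 Acute toxicity is measured as concentration-dependent loss of cellular ATP in a human lymphoblastoid line (Coriell LYMP1-002) after 24 h treatment in complete medium. ATP is quantified by luciferase luminescence and AC50 derived by Hill modelling.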

[9] = target: Peroxisome proliferator-activated receptor gamma (Homo sapiens) (UniProt P37231); test: qHTS assay for small molecule agonists of peroxisome proliferator-activated receptor gamma signaling (AID 588536; active = well fitted curve in the direction sought with a large enough effect in the signal ratio, with a control signal flat, not every such curve was filed as active; the % refers to the signal ratio)
Procedure, shortened: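 Cells were plated and held 6–6.5 h at 37 C, then compounds were added as a titration series. After a further 16 h, CCF4 dye was loaded for 2 h at room temperature and emission at 460/530 nm recorded.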

[10] = target: Vitamin D3 receptor (Homo sapiens) (UniProt P11473); test: qHTS assay for small molecule antagonists of vitamin D receptor signaling (AID 588541; calls by dose curve;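 note: receptor activated by calcitriol during compound treatment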)
Procedure, shortened: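 Antagonist-mode beta-lactamase reporter assay: HEK293T VDR-UAS-bla cells were exposed to titrated compound alongside 1-alpha,25-dihydroxyvitamin D3 at 3 nM final for 16 h. Values were normalized to the 50 nM agonist control and DMSO basal, with IC50 and efficacy from Hill equation fits.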

[11] = target: Thyroid hormone receptor beta (Homo sapiens) (UniProt P10828); test: qHTS assay for small molecule antagonists of thyroid hormone receptor beta signaling (AID 588547; active = well fitted inhibition curve with a large enough effect in the signal ratio, with a control signal flat, not every such curve was filed as active; the % refers to the signal ratio;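 note: cells stimulated with 0.4 nM T3 agonist during compound exposure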); settings: TR-UAS-bla HEK293, beta-lactamase ratio, antagonist mode, 18 h
Procedure, shortened: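 Inhibition of T3-driven (0.4nM final) beta-lactamase reporter activity was measured over 0.59 nM to 92 uM compound after 18 h at 37 C. The cells were GripTite HEK293 TR-UAS-bla in charcoal/dextran-stripped serum, with CCF4 ratio read-out and IC50 from Hill fits.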

[12] = target: Voltage-gated inwardly rectifying potassium channel KCNH2 (Homo sapiens) (UniProt Q12809); test: qHTS Assay for Small Molecule Inhibitors of the Human hERG Channel Activity (AID 588834);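 note: U2OS cells transduced with hERG by BacMam; top concentration of the series differs between compounds; lower thallium flux fluorescence means stronger hERG block; nearly all actives have a fitted effect of over 50% in size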
Procedure, shortened: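 Cells were infected with hERG-BacMam virus for 4 hrs at room temperature, grown overnight, then seeded at 2000/well. After dye loading and roughly 10 min compound treatment, thallium influx was triggered and fluorescence recorded.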

[13] = qHTS assay for small molecule disruptors of the mitochondrial membrane potential - 1 hr assay (AID 651754; calls by dose curve; note: nearly all actives have a fitted effect of over 35% in size; note: potency is the fitted concentration of half-maximal effect)
Procedure, shortened: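 Loss of mitochondrial potential shifts the cationic dye from red mitochondrial aggregates to green cytoplasmic monomers. Cells (HepG2) are treated with compound for 1 hr before a 30 min dye incubation at 37C.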

[14] = qHTS assay for small molecule disruptors of the mitochondrial membrane potential - 5 hr assay (AID 651755; calls by dose curve; note: nearly all actives have a fitted effect of over 40% in size)
Procedure, shortened: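 Membrane-potential dye readout: red aggregate (540 ex/590 em) versus green monomer (490 ex/535 em) fluorescence after 30 min dye loading, following 5 hr compound exposure at 37C of overnight-plated HepG2 cells.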

[15] = target: Tumor necrosis factor (Homo sapiens) (UniProt P01375); test: qHTS assay to identify small molecules that stimulate Tumor Necrosis Factor-alpha (TNF-alpha) secretion (AID 651757; active = well fitted curve in the direction sought with a large enough effect in the signal ratio; the % refers to the signal ratio)
Procedure, shortened: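 Human monocytic THP-1 cells are plated, treated with compound and held at 37 C for 17 hrs. Labeled anti-TNF-alpha antibody mixture is then added; after 3 hr at room temperature, TR-FRET signal reports secreted TNF-alpha.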

[16] = target: Nuclear receptor ROR-gamma (Homo sapiens) (UniProt P51449); test: qHTS assay for small molecule antagonists of the retinoid-related orphan receptor gamma (ROR-gamma) signaling pathway (AID 651802);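 note: CHO cells with doxycycline-induced ROR-gamma expression; nearly all actives have a fitted effect of over 60% in size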
Procedure, shortened: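 Steps: cells dispensed; compound or DMSO transferred by pin tool; doxycycline added to induce the ROR response element-driven luciferase; plates held 16hr at 37C; ONE-Glo added and luminescence measured.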

[17] = qHTS assay for small molecule agonists of the antioxidant response element (ARE) signaling pathway measured by Nrf2-dependant transcriptional activity - cell viability counter screen (AID 720653; active = well fitted curve in the direction sought with a large enough effect in the repeat runs; an effect the other way counts as inactive or inconclusive); settings: ARE-bla HepG2 viability, CellTiter-Glo ATP luminescence, 16 h; hits give low values
Procedure, shortened: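 Cytotoxicity counter screen: intracellular ATP quantified by CellTiter-Glo luminescence in the same ARE-bla HepG2 plates, after 16 h compound exposure and a 2 h beta-lactamase substrate step.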

[18] = qHTS assay for cell viability of HEK293 cells (AID 743288); settings: ATP luminescence (CellTiter-Glo), 18 h, hits give low values; note: nearly all actives have a fitted effect of over 50% in size
Procedure, shortened: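 Quantitative high-throughput screen: compounds were pinned onto parental HEK293 cells (2,000 per well) after a minimum 5 h settling at 37 C, incubated 18 h at 37 C, and intracellular ATP measured by luciferase luminescence.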

[19] = qHTS assay for small molecule activators of the human pregnane X receptor (PXR) signaling pathway (AID 720659; call rule not given here)
[20] = target: Nuclear receptor subfamily 1 group I member 2 (Rattus norvegicus) (UniProt Q9R1A7); test: qHTS assay for small molecule activators of the rat pregnane X receptor (rPXR) signaling pathway (AID 651751; call rule not given here); settings: rPXR reporter cells, luciferase (One-Glo), 24 h
Nuclear receptor subfamily 1 group I member 2 (Rattus norvegicus), sequence (Q9R1A7 whole entry, looked up): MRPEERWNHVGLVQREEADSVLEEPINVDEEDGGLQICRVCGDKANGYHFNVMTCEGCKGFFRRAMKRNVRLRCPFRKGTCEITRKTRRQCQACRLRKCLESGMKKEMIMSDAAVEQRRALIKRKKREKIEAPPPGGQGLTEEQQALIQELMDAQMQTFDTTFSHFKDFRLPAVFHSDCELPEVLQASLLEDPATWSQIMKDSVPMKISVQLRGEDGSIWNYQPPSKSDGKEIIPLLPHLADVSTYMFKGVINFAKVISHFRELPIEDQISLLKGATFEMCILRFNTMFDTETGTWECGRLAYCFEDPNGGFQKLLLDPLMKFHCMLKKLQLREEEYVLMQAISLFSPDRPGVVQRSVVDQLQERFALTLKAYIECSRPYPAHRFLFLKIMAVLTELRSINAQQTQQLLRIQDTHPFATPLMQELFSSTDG

Vitamin D3 receptor (Homo sapiens), sequence (P11473 whole entry, looked up): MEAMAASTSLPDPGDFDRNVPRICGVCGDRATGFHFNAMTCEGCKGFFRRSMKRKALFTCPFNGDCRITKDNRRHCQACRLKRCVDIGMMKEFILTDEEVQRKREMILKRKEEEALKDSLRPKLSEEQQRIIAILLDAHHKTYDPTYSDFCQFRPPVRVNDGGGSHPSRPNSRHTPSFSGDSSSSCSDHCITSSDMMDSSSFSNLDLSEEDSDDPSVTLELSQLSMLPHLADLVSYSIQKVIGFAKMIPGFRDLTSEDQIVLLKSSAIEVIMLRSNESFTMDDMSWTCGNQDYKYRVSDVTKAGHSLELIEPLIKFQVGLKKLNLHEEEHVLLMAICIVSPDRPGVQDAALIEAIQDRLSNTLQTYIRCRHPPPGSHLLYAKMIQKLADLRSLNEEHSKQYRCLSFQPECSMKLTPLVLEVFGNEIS
Peroxisome proliferator-activated receptor gamma (Homo sapiens), sequence (P37231 whole entry, looked up): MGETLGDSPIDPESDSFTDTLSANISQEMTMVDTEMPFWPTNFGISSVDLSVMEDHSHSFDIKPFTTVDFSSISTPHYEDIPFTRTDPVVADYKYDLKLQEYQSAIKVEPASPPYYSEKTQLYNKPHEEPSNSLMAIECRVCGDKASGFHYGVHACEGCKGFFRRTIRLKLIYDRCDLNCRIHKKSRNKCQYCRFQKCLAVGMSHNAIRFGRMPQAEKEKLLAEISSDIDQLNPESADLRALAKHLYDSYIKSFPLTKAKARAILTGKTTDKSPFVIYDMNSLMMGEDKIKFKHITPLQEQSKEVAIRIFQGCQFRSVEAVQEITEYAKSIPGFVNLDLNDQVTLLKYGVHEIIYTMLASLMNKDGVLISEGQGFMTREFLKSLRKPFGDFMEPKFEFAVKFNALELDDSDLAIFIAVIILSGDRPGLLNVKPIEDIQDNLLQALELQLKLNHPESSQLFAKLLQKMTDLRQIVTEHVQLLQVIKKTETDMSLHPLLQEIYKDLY
Voltage-gated inwardly rectifying potassium channel KCNH2 (Homo sapiens), sequence (Q12809 whole entry, looked up): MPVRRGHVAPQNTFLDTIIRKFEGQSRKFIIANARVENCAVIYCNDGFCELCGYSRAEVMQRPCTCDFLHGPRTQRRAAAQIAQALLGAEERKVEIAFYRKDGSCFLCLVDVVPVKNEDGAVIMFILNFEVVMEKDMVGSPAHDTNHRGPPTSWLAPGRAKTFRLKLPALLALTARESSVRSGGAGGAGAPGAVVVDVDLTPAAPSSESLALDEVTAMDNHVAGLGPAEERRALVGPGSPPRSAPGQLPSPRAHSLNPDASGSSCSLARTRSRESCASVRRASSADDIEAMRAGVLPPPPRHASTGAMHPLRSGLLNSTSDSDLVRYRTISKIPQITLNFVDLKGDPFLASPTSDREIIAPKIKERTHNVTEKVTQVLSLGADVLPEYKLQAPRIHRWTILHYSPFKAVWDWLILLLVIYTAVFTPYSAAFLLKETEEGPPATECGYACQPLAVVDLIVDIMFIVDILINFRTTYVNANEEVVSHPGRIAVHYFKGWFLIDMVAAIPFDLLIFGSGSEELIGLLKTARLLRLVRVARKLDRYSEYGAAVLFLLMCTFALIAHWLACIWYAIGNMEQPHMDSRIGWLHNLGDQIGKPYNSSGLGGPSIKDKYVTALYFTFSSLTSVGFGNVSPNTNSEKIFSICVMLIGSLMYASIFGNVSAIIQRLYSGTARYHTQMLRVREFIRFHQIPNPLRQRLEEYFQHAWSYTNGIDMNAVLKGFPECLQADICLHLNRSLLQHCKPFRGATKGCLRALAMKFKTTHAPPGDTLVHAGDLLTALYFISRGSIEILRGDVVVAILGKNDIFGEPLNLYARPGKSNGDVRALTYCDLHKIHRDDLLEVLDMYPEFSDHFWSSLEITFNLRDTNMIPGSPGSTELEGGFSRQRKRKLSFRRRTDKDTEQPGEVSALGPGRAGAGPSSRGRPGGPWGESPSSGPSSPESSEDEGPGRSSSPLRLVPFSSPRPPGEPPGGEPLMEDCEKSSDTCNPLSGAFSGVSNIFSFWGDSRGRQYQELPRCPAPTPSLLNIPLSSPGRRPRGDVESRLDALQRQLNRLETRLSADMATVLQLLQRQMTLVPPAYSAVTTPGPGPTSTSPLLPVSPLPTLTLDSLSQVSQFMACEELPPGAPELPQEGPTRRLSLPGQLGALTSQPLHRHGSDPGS
Tumor necrosis factor (Homo sapiens), sequence (P01375 whole entry, looked up): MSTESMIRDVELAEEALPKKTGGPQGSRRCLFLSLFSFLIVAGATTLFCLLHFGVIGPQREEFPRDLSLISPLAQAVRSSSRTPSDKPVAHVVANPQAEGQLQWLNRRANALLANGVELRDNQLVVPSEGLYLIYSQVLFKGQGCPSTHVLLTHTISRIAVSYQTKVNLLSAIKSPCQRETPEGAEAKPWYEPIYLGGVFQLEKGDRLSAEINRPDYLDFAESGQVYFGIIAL
Thyroid hormone receptor beta (Homo sapiens), sequence (P10828 whole entry, looked up): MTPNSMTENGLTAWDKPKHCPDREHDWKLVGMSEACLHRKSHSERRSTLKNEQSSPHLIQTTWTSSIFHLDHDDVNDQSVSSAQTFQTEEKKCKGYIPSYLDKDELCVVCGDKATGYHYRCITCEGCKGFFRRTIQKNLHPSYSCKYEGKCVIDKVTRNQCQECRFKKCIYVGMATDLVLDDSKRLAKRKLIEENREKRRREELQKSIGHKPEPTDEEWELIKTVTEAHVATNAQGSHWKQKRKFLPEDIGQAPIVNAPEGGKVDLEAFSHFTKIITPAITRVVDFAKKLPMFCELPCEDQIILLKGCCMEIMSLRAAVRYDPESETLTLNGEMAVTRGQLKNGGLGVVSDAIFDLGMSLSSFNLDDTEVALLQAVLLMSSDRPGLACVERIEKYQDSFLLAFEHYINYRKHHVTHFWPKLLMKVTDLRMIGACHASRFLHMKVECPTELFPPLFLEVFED
Nuclear receptor ROR-gamma (Homo sapiens), sequence (P51449 whole entry, looked up): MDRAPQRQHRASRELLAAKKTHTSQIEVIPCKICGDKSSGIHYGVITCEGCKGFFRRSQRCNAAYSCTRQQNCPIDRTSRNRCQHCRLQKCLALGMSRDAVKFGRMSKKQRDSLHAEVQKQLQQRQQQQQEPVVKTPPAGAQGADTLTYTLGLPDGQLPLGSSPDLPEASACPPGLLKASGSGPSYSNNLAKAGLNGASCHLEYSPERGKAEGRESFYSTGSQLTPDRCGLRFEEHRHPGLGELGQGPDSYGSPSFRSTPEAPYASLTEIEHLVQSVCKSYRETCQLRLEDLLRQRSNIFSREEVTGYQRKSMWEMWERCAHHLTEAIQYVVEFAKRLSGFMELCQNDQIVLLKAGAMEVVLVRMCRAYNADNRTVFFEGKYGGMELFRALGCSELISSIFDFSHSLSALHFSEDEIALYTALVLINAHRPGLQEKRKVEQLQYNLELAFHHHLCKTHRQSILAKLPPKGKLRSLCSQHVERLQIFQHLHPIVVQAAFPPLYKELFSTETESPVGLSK
Cytochrome P450 3A4 (Homo sapiens), sequence (P08684 whole entry, looked up): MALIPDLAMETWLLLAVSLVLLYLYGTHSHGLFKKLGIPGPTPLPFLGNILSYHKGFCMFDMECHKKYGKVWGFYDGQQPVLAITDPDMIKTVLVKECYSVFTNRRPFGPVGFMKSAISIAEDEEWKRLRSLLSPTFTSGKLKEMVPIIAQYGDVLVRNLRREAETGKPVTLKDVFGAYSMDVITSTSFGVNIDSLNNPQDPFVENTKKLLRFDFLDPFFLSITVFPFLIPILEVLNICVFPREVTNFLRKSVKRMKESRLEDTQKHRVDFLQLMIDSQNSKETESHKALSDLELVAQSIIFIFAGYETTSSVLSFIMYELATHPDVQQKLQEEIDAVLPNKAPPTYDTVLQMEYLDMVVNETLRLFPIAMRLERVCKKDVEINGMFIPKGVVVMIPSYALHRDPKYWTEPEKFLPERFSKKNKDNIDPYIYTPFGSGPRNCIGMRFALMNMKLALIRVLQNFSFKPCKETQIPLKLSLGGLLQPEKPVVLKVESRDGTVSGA

SMILES	Potency [1]	Potency [2]	outcome [3]	outcome [4]	Potency [5]	Potency [6]	Potency [7]	Potency [8]	outcome [9]	outcome [10]	activity change % (negative = inhibition) [11]	Potency [12]	Potency [13]	Potency [14]	outcome [15]	Potency [16]	max response [17]	max response [18]	outcome [19]	max response [20]
Cc1ccc(N)cc1C	inactive	inactive	inactive	inactive	inactive	inactive	inactive	inactive	inactive	inactive	9.98%	inactive	inactive	inactive	inactive	inactive	-7.17%	0.786%	inactive	–
O=[N+]([O-])c1ccc(Cl)c(Cl)c1Cl	inactive	inactive	inactive	–	inactive	inactive	–	–	inactive	inactive	–	inactive	–	inactive	inactive	inactive	-7.85%	8.59%	inactive	-4.87%
Nc1ccc(Cc2ccc(N)cc2)cc1	inactive	inactive	–	inactive	25.1 µM (active)	inactive	inactive	inactive	inactive	inactive	11% and -9.43%	inactive	inactive	inactive	–	inactive	-0.954% and 9.87%	9.53% and -1.85%	inactive	4.75% and 4.67%
ClC(Cl)C(Cl)Cl	inactive	inactive	inactive	inactive	inactive	inactive	–	–	inactive	inactive	0.5%	inactive	inactive	inactive	inactive	–	-4.41%	-11.3%	inactive	3.27%
O=[N+]([O-])c1ccc2c3c(cccc13)CC2	inactive	inactive	inactive	inactive	–	inactive	inactive	–	inactive	inactive	-2.33% and 7.31%	inactive	37.6 µM (active)	–	inactive	inactive	3.04% and 5.87%	-14% and -2.65%	inactive	–
NC1CCC(CC2CCC(N)CC2)CC1 (centres undefined)	inactive	inactive	–	inactive	inactive	3.98 µM (active)	inactive	inactive	inactive	–	7.19%	inactive	inactive	inactive	inactive	inactive	-9.14% and 3.44%	7.87% and 2.31%	inactive	5.41% and 4.82%
CC(C)(Cl)Cl	inactive	inactive	inactive	inactive	inactive	inactive	inactive	inactive	inactive	inactive	-3.24%	inactive	inactive	inactive	inactive	–	-1.91%	1.9%	inactive	-1.57%
Oc1c(Cl)cccc1Cl	inactive	inactive	–	inactive	inactive	inactive	–	inactive	inactive	inactive	-18.9%	inactive	inactive	inactive	inactive	inactive	9.38%	-3.49%	inactive	5.06%
CC(Cl)CCl (centres undefined)	inactive	inactive	inactive	inactive	inactive	inactive	inactive	inactive	inactive	inactive	-3.7%	inactive	inactive	inactive	inactive	inactive	-12.6%	-4.06%	inactive	3.07%
CN(C)c1ccccc1	inactive	inactive	inactive	inactive	inactive	inactive	–	inactive	–	inactive	-1.14%	inactive	inactive	inactive	inactive	–	12.1%	0.461%	inactive	-6.91%
Clc1ccccc1	inactive	inactive	inactive	inactive	inactive	inactive	inactive	inactive	inactive	inactive	8.57%	inactive	inactive	inactive	inactive	inactive	-18.9%	10.9%	inactive	-2.96%
Nc1ccc(-c2ccc(N)cc2)cc1	inactive	inactive	inactive	–	–	inactive	inactive	inactive	inactive	inactive	12.4%	inactive	–	inactive	–	inactive	-3.71%	2.98%	inactive	–
CN(C)C(=O)Nc1ccc(Cl)cc1	inactive	inactive	inactive	–	inactive	inactive	inactive	inactive	inactive	inactive	-0.766%	inactive	inactive	inactive	inactive	inactive	-16.9% and 1.13%	–	inactive	6.29% and 10.4%
Cc1cc(-c2ccc(N)c(C)c2)ccc1N	inactive	inactive	inactive	inactive	–	inactive	inactive	–	inactive	inactive	4.51% and -14.4%	inactive	–	inactive	–	inactive	-1.36% and 7.56% and 13.5%	-3.44% and 7.54% and -3.02%	–	–
